One assay deals with POU1 (OCT1 POU domain) (human, UniProt P14859 260-458). In words: EMSA-SELEX-seq; no BOB1; 20 mM Tris-HCl pH 7.6, 140 mM NaCl, 10% glycerol, 0.5 mM EDTA, 0.05% Triton X-100, 0.1 mg/mL BSA, 0.1 mg/mL poly(dI-dC), 5 mM DTT, room temperature, 20 min; high values mean tight binding. The note with it: protein: recombinant; dsDNA, one strand shown. The essentials:
(§1)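 With or without 28 ng coactivator protein, 30 ng of tagged POU-domain protein was combined with 300 ng of a PCR-amplified double-stranded random 35-nt library in 20 μL Tris–HCl pH 7.6 binding buffer for 20 min at RT. The protein came from E. coli BL21 and had been purified under denaturing conditions and renatured. Four rounds of cutting complex bands from native 6% PAGE, elution and PCR amplification preceded Illumina sequencing. The binding preference figure is the percentage of sequenced 8-mers matching a motif pattern.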

Another assay has as its target T1, POU2 (OCT2 POU domain) (human, UniProt P09086 175-386).
T1 sequence: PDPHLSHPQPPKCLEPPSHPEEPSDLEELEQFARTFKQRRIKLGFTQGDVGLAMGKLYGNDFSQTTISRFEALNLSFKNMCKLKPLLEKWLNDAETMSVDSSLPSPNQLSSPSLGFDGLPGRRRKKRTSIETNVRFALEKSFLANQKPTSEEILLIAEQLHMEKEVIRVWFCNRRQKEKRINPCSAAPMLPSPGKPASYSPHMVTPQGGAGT
The assay is described as above. The note with it: protein: recombinant; dsDNA, one strand shown. The essentials:
as §1

Assay [1] addresses POU1 (OCT1 POU domain);BOB1 (OBF1, OCA-B) (human;human, UniProt P14859;Q16633 260-458;1-256, |). The assay is described as follows: EMSA-SELEX-seq; with BOB1 (ternary complex band); 20 mM Tris-HCl pH 7.6, 140 mM NaCl, 10% glycerol, 0.5 mM EDTA, 0.05% Triton X-100, 0.1 mg/mL BSA, 0.1 mg/mL poly(dI-dC), 5 mM DTT, room temperature, 20 min; high values mean tight binding. The following applies: protein: recombinant;recombinant; copies: 1;1; dsDNA, one strand shown. The essentials: as §1
(In EMSA bound probe runs differently from free probe, usually more slowly.)

In assay [2] the target is T2, POU2 (OCT2 POU domain);BOB1 (OBF1, OCA-B) (human;human, UniProt P09086;Q16633 175-386;1-256, |).
T2 sequence 1: T1 sequence
T2 sequence 2: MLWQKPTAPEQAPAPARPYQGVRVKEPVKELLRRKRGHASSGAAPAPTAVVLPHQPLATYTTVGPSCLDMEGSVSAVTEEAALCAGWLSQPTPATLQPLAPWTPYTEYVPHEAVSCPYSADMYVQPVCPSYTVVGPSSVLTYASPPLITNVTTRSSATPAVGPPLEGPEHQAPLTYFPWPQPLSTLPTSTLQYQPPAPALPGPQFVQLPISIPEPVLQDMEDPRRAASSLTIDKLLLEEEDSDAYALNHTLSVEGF
The assay is described as above. The following applies: protein: recombinant;recombinant; copies: 1;1; dsDNA, one strand shown. The essentials:
as §1

Chain of POU1 (OCT1 POU domain) (P14859 260-458): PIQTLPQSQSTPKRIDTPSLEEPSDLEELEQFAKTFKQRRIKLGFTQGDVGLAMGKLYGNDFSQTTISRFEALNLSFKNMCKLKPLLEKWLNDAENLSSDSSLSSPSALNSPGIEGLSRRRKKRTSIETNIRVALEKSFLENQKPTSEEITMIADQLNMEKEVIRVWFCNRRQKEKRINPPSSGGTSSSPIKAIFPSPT

On to AAACCAAC, for which the binding signal was 0.0206 % of ANNNNAAN 8-mers in the assay with POU1 (OCT1 POU domain), 0.0104 % of ANNNNAAN 8-mers in the assay with POU2 (OCT2 POU domain), 0.0199 % of ANNNNAAN 8-mers in assay [1] and 0.0215 % of ANNNNAAN 8-mers in assay [2].
Regarding AAGTGAAG, the binding signal with POU1 (OCT1 POU domain) is 0.0381 % of ANNNNAAN 8-mers; with POU2 (OCT2 POU domain) it was 0.0409 % of ANNNNAAN 8-mers; in assay [1], 0.0386 % of ANNNNAAN 8-mers; in assay [2], 0.0454 % of ANNNNAAN 8-mers.
For ACCTTAAT, in that order: 0.0629 % of ANNNNAAN 8-mers, 0.0679 % of ANNNNAAN 8-mers, 0.0418 % of ANNNNAAN 8-mers and 0.0545 % of ANNNNAAN 8-mers.
For ATTACAAG, in that order: 0.0515 % of ANNNNAAN 8-mers, 0.0875 % of ANNNNAAN 8-mers, 0.048 % of ANNNNAAN 8-mers and 0.0413 % of ANNNNAAN 8-mers.
Turning to AGAACAAG, the binding signal with POU1 (OCT1 POU domain) was 0.0221 % of ANNNNAAN 8-mers; with POU2 (OCT2 POU domain), 0.0334 % of ANNNNAAN 8-mers; in assay [1] it was 0.0219 % of ANNNNAAN 8-mers; in assay [2], 0.0231 % of ANNNNAAN 8-mers.
For AGTAAAAT, in that order: 0.226 % of ANNNNAAN 8-mers, 0.179 % of ANNNNAAN 8-mers, 0.236 % of ANNNNAAN 8-mers and 0.148 % of ANNNNAAN 8-mers.
As for ACACGAAC, the binding signal with POU1 (OCT1 POU domain) is 0.0114 % of ANNNNAAN 8-mers; with POU2 (OCT2 POU domain), 0.0167 % of ANNNNAAN 8-mers; in assay [1], 0.0121 % of ANNNNAAN 8-mers; in assay [2], 0.0124 % of ANNNNAAN 8-mers.
For AACCCAAT, in that order: 0.0206 % of ANNNNAAN 8-mers, 0.019 % of ANNNNAAN 8-mers, 0.0273 % of ANNNNAAN 8-mers and 0.0223 % of ANNNNAAN 8-mers.
For AAGTCAAG, in that order: 0.0332 % of ANNNNAAN 8-mers, 0.0403 % of ANNNNAAN 8-mers, 0.0367 % of ANNNNAAN 8-mers and 0.033 % of ANNNNAAN 8-mers.
For AGGCGAAT, in that order: 0.0618 % of ANNNNAAN 8-mers, 0.069 % of ANNNNAAN 8-mers, 0.0593 % of ANNNNAAN 8-mers and 0.0743 % of ANNNNAAN 8-mers.
ATCCTAAT: the binding signal was 0.0614 % of ANNNNAAN 8-mers with POU1 (OCT1 POU domain), 0.0944 % of ANNNNAAN 8-mers with POU2 (OCT2 POU domain), 0.0499 % of ANNNNAAN 8-mers in assay [1] and 0.0693 % of ANNNNAAN 8-mers in assay [2].
For ATTAAAAA, in that order: 0.172 % of ANNNNAAN 8-mers, 0.219 % of ANNNNAAN 8-mers, 0.114 % of ANNNNAAN 8-mers and 0.09 % of ANNNNAAN 8-mers.
For ACGCCAAA, in that order: 0.0133 % of ANNNNAAN 8-mers, 0.0219 % of ANNNNAAN 8-mers, 0.016 % of ANNNNAAN 8-mers and 0.0223 % of ANNNNAAN 8-mers.
The corresponding values for ACTAAAAA are 0.0439 % of ANNNNAAN 8-mers, 0.0409 % of ANNNNAAN 8-mers, 0.0468 % of ANNNNAAN 8-mers and 0.0388 % of ANNNNAAN 8-mers.
AGTCCAAT: the binding signal with POU1 (OCT1 POU domain) was 0.0385 % of ANNNNAAN 8-mers; in the assay with POU2 (OCT2 POU domain) it was 0.0466 % of ANNNNAAN 8-mers; in assay [1], 0.0421 % of ANNNNAAN 8-mers; in assay [2], 0.0371 % of ANNNNAAN 8-mers.
The corresponding values for AGTGGAAA are 0.0542 % of ANNNNAAN 8-mers, 0.0512 % of ANNNNAAN 8-mers, 0.0718 % of ANNNNAAN 8-mers and 0.052 % of ANNNNAAN 8-mers.
Take AACGAAAC: the binding signal in the assay with POU1 (OCT1 POU domain) was 0.0225 % of ANNNNAAN 8-mers; in the assay with POU2 (OCT2 POU domain), 0.027 % of ANNNNAAN 8-mers; in assay [1] it was 0.0238 % of ANNNNAAN 8-mers; in assay [2] it was 0.0157 % of ANNNNAAN 8-mers.
The corresponding values for AAGACAAT are 0.0477 % of ANNNNAAN 8-mers, 0.0478 % of ANNNNAAN 8-mers, 0.0382 % of ANNNNAAN 8-mers and 0.0405 % of ANNNNAAN 8-mers.
The corresponding values for AACAAAAG are 0.0522 % of ANNNNAAN 8-mers, 0.0518 % of ANNNNAAN 8-mers, 0.0741 % of ANNNNAAN 8-mers and 0.0454 % of ANNNNAAN 8-mers.
The corresponding values for AGTGGAAG are 0.0324 % of ANNNNAAN 8-mers, 0.0357 % of ANNNNAAN 8-mers, 0.0414 % of ANNNNAAN 8-mers and 0.0405 % of ANNNNAAN 8-mers.
Turning to ATGTTAAA, the binding signal is 0.212 % of ANNNNAAN 8-mers with POU1 (OCT1 POU domain), 0.216 % of ANNNNAAN 8-mers in the assay with POU2 (OCT2 POU domain), 0.0956 % of ANNNNAAN 8-mers in assay [1] and 0.0892 % of ANNNNAAN 8-mers in assay [2].
As for AAAGCAAT, the binding signal with POU1 (OCT1 POU domain) is 0.05 % of ANNNNAAN 8-mers; in the assay with POU2 (OCT2 POU domain), 0.0455 % of ANNNNAAN 8-mers; in assay [1] it was 0.0652 % of ANNNNAAN 8-mers; in assay [2] it was 0.0371 % of ANNNNAAN 8-mers.
The corresponding values for AACGCAAA are 0.147 % of ANNNNAAN 8-mers, 0.0978 % of ANNNNAAN 8-mers, 0.266 % of ANNNNAAN 8-mers and 0.229 % of ANNNNAAN 8-mers.
For AGTCAAAC, in that order: 0.0763 % of ANNNNAAN 8-mers, 0.042 % of ANNNNAAN 8-mers, 0.122 % of ANNNNAAN 8-mers and 0.0545 % of ANNNNAAN 8-mers.
The corresponding values for AATGAAAA are 0.164 % of ANNNNAAN 8-mers, 0.152 % of ANNNNAAN 8-mers, 0.202 % of ANNNNAAN 8-mers and 0.114 % of ANNNNAAN 8-mers.
As to ACCGTAAC, the binding signal with POU1 (OCT1 POU domain) was 0.0118 % of ANNNNAAN 8-mers; in the assay with POU2 (OCT2 POU domain) it was 0.019 % of ANNNNAAN 8-mers; in assay [1], 0.018 % of ANNNNAAN 8-mers; in assay [2], 0.0272 % of ANNNNAAN 8-mers.
For the sequence AGGGTAAT, the binding signal in the assay with POU1 (OCT1 POU domain) is 0.186 % of ANNNNAAN 8-mers; with POU2 (OCT2 POU domain), 0.279 % of ANNNNAAN 8-mers; in assay [1] it was 0.12 % of ANNNNAAN 8-mers; in assay [2] it was 0.129 % of ANNNNAAN 8-mers.
The corresponding values for ATCACAAA are 0.0332 % of ANNNNAAN 8-mers, 0.0374 % of ANNNNAAN 8-mers, 0.0539 % of ANNNNAAN 8-mers and 0.0438 % of ANNNNAAN 8-mers.
For ATTAAAAT, in that order: 0.614 % of ANNNNAAN 8-mers, 0.636 % of ANNNNAAN 8-mers, 0.228 % of ANNNNAAN 8-mers and 0.204 % of ANNNNAAN 8-mers.
The corresponding values for AGATTAAC are 0.0885 % of ANNNNAAN 8-mers, 0.0863 % of ANNNNAAN 8-mers, 0.0414 % of ANNNNAAN 8-mers and 0.0495 % of ANNNNAAN 8-mers.
